# Data taken from PubChem BioAssay (NCATS).
# Records with an inconclusive call do not appear. Values without a mark were called inactive. Calls of active or inactive are those of the source. The call rests on the fitted dose curve; in most records, active means well fitted cell-killing curve with a large enough effect; inconclusive means small, poorly fitted or top-dose-only effect, or effect the other way; inactive means no such curve, though single readings can be large or run the other way. Starred links: 1 amine or outer side, 2 acyl side, 3 side chain; linkers in the order of their positions; H or OH if unused. Positions of bridges follow the written chain, without caps; N, C: chain ends. Non-standard residues stand in square brackets, D forms with d. Residues, ends and D or L forms follow the SMILES beside them. Chains are numbered I, II in the order given. *: point of attachment. Actinocin(9to1) = Cc1c2oc3c(C)ccc(C(=O)[*:1])c3nc-2c(C(=O)[*:2])c(N)c1=O; NMeV = CN[CH](C(=O)O)C(C)C; Cbz = O=C(OCc1ccccc1)*; Sar = CNCC(=O)O
# Experiment: Quantitative High-Throughput drug screen in 47 multiple myeloma cell lines against the NCATS MIPE library collection: MM1S_ATCC cell viability assay (AID 1918980); further: nearly all actives have a fitted effect of over 45% in size
# Settings: MM1S myeloma viability, CellTiter-Glo ATP luminescence, 48 h; series mostly up to 45.8 µM; viability (% of control): at the top concentration
# Text: PI: Beverly A. Mock Ph.D.
# Laboratory of Cancer Biology and Genetics,
# Center for Cancer Research, National Cancer Institute,
# National Institute of Health, Bethesda, Maryland
# Drug resistance and disease progression are common in multiple myeloma (MM) patients, underscoring the need for new therapeutic combinations. […] We hypothesized that effective combinations would reduce MYC expression and enhance p16 activity. […] These preclinical data identify potentially useful drug combinations for evaluation in drug-resistant MM and reveal potential mechanisms of combined drug sensitivity.
# Described herein is the primary MIPE qHTS used to cherrypick compounds. Validated compounds were then further tested for potential synergistic activiy.
# [1] Peat TJ, Gaikwad SM, Dubois W, Gyabaah-Kessie N, Zhang S, Gorjifard S, Phyo Z, Andres M, Hughitt VK, Simpson RM, Miller MA, Girvin AT, Taylor A, Williams D, D'Antonio N, Zhang Y, Rajagopalan A, Flietner E, Wilson K, Zhang X, Shinn P, Klumpp-Thomas C, McKnight C, Itkin Z, Chen L, Kazandijian D, Zhang J, Michalowski AM, Simmons JK, Keats J, Thomas CJ, Mock BA. Drug combinations identified by high-throughput screening promote cell cycle transition and upregulate Smad pathways in myeloma. Cancer Lett. 2023 Aug 1;568:216284. doi: 10.1016/j.canlet.2023.216284. Epub 2023 Jun 24. PMID: 37356470; PMCID: PMC10408729.
# SEQUENCE No. (e.g., 1, 2, 3, etc.); […] (e.g., Cells, Incubation, Reagent, etc.); VALUE and DESCRIPTION.
# 1; Cells; 5 uL; white, solid bottom 1536-well Greiner assay plate.
# 2; Compounds; 23 nL; Kalypsis pin tool (Wako USA) equipped with a 1536-well pin head to transfer to the assay plates.
# 3; Incubation; 48 hours; 37C incubation.
# 4; Reagent;5uL; CellTiter Glo (Promega).
# 5; Detector; 425V; Luminescence; Viewlux PerkinElmer.
# NOTES (numbers refer to Sequence numbers above)
# 1. The cell-based screening methods employed in this study were like those previously published. Briefly, the corresponding myeloma cell lines were screened in 1,536-well plates with 500 cells, 5-uL per well for inhibition of cell viability (assessed by measuring ATP levels with CellTiterGlo).
# 2. NCATS MIPE 4.0 library of approved and investigational drugs were added using the Kalypsis pin tool. Wells treated with DMSO only for 100% viability and media only for 0% viability were used as controls.
# 3. The assay plates were covered and incubated for 48 hours in a 37C, 5% CO2 incubator with controlled humidity.
# 4. After 48 hours, CellTilter-GloTM luminescent substrate mix (Promega) reagent was added to the assay plate and plates we incubated for 5 min at room temperature.
# 5. Signal was measured as median relative luminescence units on a ViewLux (PerkinElmer) multiplate reader.
# [1] Heske CM, Davis MI, Baumgart JT, Wilson K, Gormally MV, Chen L, Zhang X, Ceribelli M, Duveau DY, Guha R, Ferrer M, Arnaldez FI, Ji J, Tran HL, Zhang Y, Mendoza A, Helman LJ, Thomas CJ. Matrix Screen Identifies Synergistic Combination of PARP Inhibitors and Nicotinamide Phosphoribosyltransferase (NAMPT) Inhibitors in Ewing Sarcoma. Clin Cancer Res. 2017 Dec 1;23(23):7301-7311. doi: 10.1158/1078-0432.CCR-17-1121. Epub 2017 Sep 12. PMID: 28899971; PMCID: PMC6636827.
# Potency means the concentration at half of the fitted maximal effect.
SMILES,Potency,viability (% of control) [%]
CCC(C=C[C@@H]1OC(=O)C=C[C@H]1C)=C[C@H](C)CC=CC(C)=C[C@@H](C)C(=O)[C@@H](C)[C@H](O)[C@@H](C)CC(C)=CC(=O)O,0.0156 µM (active),
CCCCCCCCCCCC(CC1OC(=O)C1CCCCCC)OC(=O)C(CC(C)C)NC=O (stereo not given),,127
COc1cc(O)c2c(c1)C1OC1C[C@H](O)[C@H](O)C(=O)C=CC[C@H](C)OC2=O (stereo not given in full),2.96 µM (active),
COc1ccc(C=Cc2cc(OC)c(OC)c(OC)c2)cc1NC(=O)[C@H](N)CO,0.0209 µM (active),
N#CNC(=NCCCCCCOc1ccc(Cl)cc1)Nc1ccncc1,0.0059 µM (active),
CC[C@H]1OC(=O)[C@H](C)[C@@H](O[C@H]2C[C@@](C)(OC)[C@@H](O)[C@H](C)O2)[C@H](C)[C@@H](O[C@@H]2O[C@@H](C)C[C@H](N(C)C)[C@@H]2O)[C@](C)(O)C[C@@H](C)C(=O)[C@H](C)[C@@H](O)[C@]1(C)O,,136
O=C1NC(=O)[C@@H](c2cn3c4c(cccc24)CCC3)[C@H]1c1c[nH]c2ccccc12,18.7 µM (active),
CC(C)(N)c1ccc(-c2nc3ccccc3nc2-c2ccccc2)cc1,18.7 µM (active),
C[C@]12CCC(=O)C=C1[C@@H]1CC1[C@H]1[C@H]3[C@@H]4C[C@H]4[C@@]4(CCC(=O)O4)[C@@]3(C)CC[C@H]12 (stereo not given in full),,101
CCCNC(=O)[C@H]1O[C@H]1C(=O)N[C@H](C(=O)N1CCC[C@@H]1C(=O)OC)C(C)CC (stereo not given in full),2.35 µM (active),
COC1=C2C[C@@H](C)C[C@H](OC)[C@@H](O)[C@@H](C)C=C(C)[C@H](OC(N)=O)[C@@H](OC)C=CC=C(C)C(=O)NC(=CC1=O)C2=O,0.059 µM (active),
Cc1cnc(Nc2ccc(CN3CCOCC3)cc2)nc1Nc1cccc(S(=O)(=O)NC(C)(C)C)c1,5.9 µM (active),
COc1cc(OC)c(C=CS(=O)(=O)Cc2ccc(OC)c(NCC(=O)O)c2)c(OC)c1,4.18 µM (active),
NC(=O)c1ncn([C@@H]2O[C@H](CO)[C@@H](O)[C@@H]2O)c1N,,151
CCC[C@H]1C[C@H](C(=O)N[C@@H]([C@@H]2O[C@@H](SC)[C@@H](O)[C@@H](O)[C@@H]2O)[C@H](C)Cl)N(C)C1,,163
O=C(NC1CC1)c1cccc(-c2ccc3c(NC(=O)C4CC4)n[nH]c3c2)c1,0.332 µM (active),
COC(=O)C=CC(=O)OC,1.66 µM (active),
CN[C@H]1[C@@H](O)[C@@H]2O[C@@H]3O[C@H](C)CC(=O)[C@]3(O)O[C@@H]2[C@@H](NC)[C@H]1O,0.209 µM (active),
CCc1nc(-c2cccc(C)c2)c(-c2ccnc(NC(=O)c3ccccc3)c2)s1,20.9 µM (active),
Oc1cc2c(cc1O)C1c3ccc(O)c(O)c3OCC1(O)C2 (stereo not given),9.35 µM (active),

SMILES,Potency,viability (% of control) [%]
CC(=O)N[C@H]1[C@@H]([C@H](O)[C@H](O)CO)OC(C(=O)O)=C[C@@H]1N=C(N)N,,115
C=CCNC1=C2C[C@@H](C)C[C@H](OC)[C@@H](O)[C@@H](C)C=C(C)[C@H](OC(N)=O)[C@@H](OC)C=CC=C(C)C(=O)NC(=CC1=O)C2=O,2.35 µM (active),
CN[C@@H]1C[C@H]2O[C@@](C)([C@H]1OC)n1c3ccccc3c3c4c(c5c6ccccc6n2c5c31)C(=O)N[C@H]4O,0.332 µM (active),
COC(=O)C1C2CC3c4[nH]c5cc(OC)ccc5c4CCN3CC2CC(OC(=O)c2cc(OC)c(OC)c(OC)c2)C1OC (stereo not given),14.8 µM (active),
Cc1nc(NC(=O)N2CCC[C@@H]2C(N)=O)sc1-c1ccnc(C(C)(C)C(F)(F)F)c1,3.32 µM (active),
O=C(O)C[C@H](O)C[C@H](O)C=Cc1c(C2CC2)nc2ccccc2c1-c1ccc(F)cc1,5.26 µM (active),
COc1ccc2cc([S+]([O-])Cc3ncc(C)c(OC)c3C)nc2c1,,116
C=C1C[C@@]2(O)O[C@@]3(C[C@H]2C(C)C)[C@H](C)CC[C@H]13,1.48 µM (active),
C[C@@]12C(=O)OC(=O)[C@@]1(C)C1CCC2O1,1.66 µM (active),
Cc1cnc(Nc2ccc(N3CCN(C)CC3)cc2)nc1Nc1cccc(S(=O)(=O)NC(C)(C)C)c1,3.32 µM (active),
CC(=O)OC[C@@H]1O[C@@H](n2ccc(=O)[nH]c2=O)[C@H](OC(C)=O)[C@H]1OC(C)=O,,141
Nc1nc(=O)n([C@H]2C[C@H](O)[C@@H](CO)O2)cc1F,0.0074 µM (active),
CC(C)C[C@@H](C=O)NC(=O)[C@H](CC(C)C)NC(=O)[C@H](CC(C)C)NC(=O)OCc1ccccc1 (Cbz-Leu-Leu-Leu-aldehyde),0.166 µM (active),
CCNC(=O)Nc1ccc(-c2nc3c(c(N4CCOC[C@H]4C)n2)CCN(C2COC2)C3)cc1,1.05 µM (active),
O=C(CCCCCCC(=O)Nc1cccnc1)NO,3.32 µM (active),
Nc1ncn([C@@H]2O[C@H](CO)[C@@H](O)[C@@H]2O)c(=O)n1,18.7 µM (active),
CC(C)(O)Cn1c(NC(=O)c2ccc(-c3cn[nH]c3)s2)nc2cc(CN3CCOCC3)ccc21,1.66 µM (active),
CNC(=O)c1ccc(Nc2cc(Nc3ccccc3S(=O)(=O)C(C)C)c3cc[nH]c3n2)nc1,13.2 µM (active),
CC(=O)O[C@H]1C[C@@H]2CC[C@H]3[C@H]4C[C@H]([N+]5(C)CCCCC5)[C@@H](OC(C)=O)[C@@]4(C)CC[C@@H]3[C@@]2(C)C[C@H]1N1CCCCC1,6.62 µM (active),
"Cc1c2oc3c(C)ccc(C(=O)NC4C(=O)NC(C(C)C)C(=O)N5CCCC5C(=O)N(C)CC(=O)N(C)C(C(C)C)C(=O)OC4C)c3nc-2c(C(=O)NC2C(=O)NC(C(C)C)C(=O)N3CCCC3C(=O)N(C)CC(=O)N(C)C(C(C)C)C(=O)OC2C)c(N)c1=O (stereo not given) (I: TVP[Sar][NMeV] / II: TVP[Sar][NMeV]; ester I:1-I:C, II:1-II:C; linker I:N-II:N via Actinocin(9to1); configuration not given here)",,-0.246
